Most compounds without a hit are left out; they make up all but 2.7% or so of the library.
F508del corr – F508del CFTR correction, initial screen, CFBE line, single point. AID 720511, 2013. 350,000 compounds, 0.36% hits. activity (quench increase), % at 7.58 µM. CFBE cells, YFP halide quenching; stimulated with forskolin plus potentiator P3; % fluorescence drop versus neutral controls;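 active = mean added fluorescence quench of at least 8% versus neutral control, with both replicates also reaching 8%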;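 note: cells transiently co-express mutant CFTR-F508del with the halide-sensitive YFP; corrector assay measuring rescue of mutant channel to the surface after 24 h compound exposure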
Env fusion inh – inhibitors of HIV-1 Env-driven cell-cell fusion, primary screen, HeLa-JRFL effector, CEM21 target cells, luciferase | inhibition, % at 12.3 µM | 360,000 compounds, 1.1% hits;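 active = mean replicate inhibition score of at least 50 and every replicate individually at or above 50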;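 note: 0% = plate neutral controls and 100% = maraviroc near 300 nM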
MITF act – activators of MITF-driven TRPM1 promoter reporter, primary screen, cell-based, SK-MEL-5, luciferase, single point; SK-MEL-5 TRPM1-promoter luciferase, 24 h; % of positive control, neutral wells = 0; activation, % at 12.5 µM; AID 588334, 2011; 300,000 compounds, 0.75% hits;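 active = mean activation of at least 80% with every replicate also reaching 80%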;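 note: 0% = neutral control wells and 100% = parthenolide positive control wells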
Wnt act – Wnt/beta-catenin pathway activators, primary screen, cell-based, plate reader, single point | Wnt/beta-catenin reporter cell assay, activator | activation, % at 9.35 µM | 300,000 compounds, 1.2% hits; in the data active = activation above about 30%, passing the limit was not always enough;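 note: 0% = neutral control wells and 100% = positive control wells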
INS-1E GSIS act – GLuc luminescence reporter in INS-1E cells, primary screen for activators of glucose-dependent secretion of insulin; INS-1E GLuc reporter insulin secretion, 2-3 h; activation, % at 16.6 µM; 370,000 compounds, 0.61% hits;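 active = lowest replicate activation of at least 40%, so every replicate reaches that level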;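 note: 0% = median of neutral control wells and 100% = median of IBMX positive control wells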
* hit, by the source's call; i = inactive; u = inconclusive; x = not tested or not shown; [ ] = another dose, or the depositor's remark.

SMILES	F508del corr	Env fusion inh	MITF act	Wnt act	INS-1E GSIS act
CCn1c(-c2ccc(C)cc2)nn(CC(=O)NCCc2ccccc2)c1=S	x	76.5*	5.1	0.4	7.0
O=C(NN1C(=O)C2C3c4ccccc4C(c4ccccc43)[C@@H]2C1=O)c1ccccc1 (stereo not given in full)	x	-17.0	-7.2	30.3*	16.9
Clc1ccccc1Nc1nc(-c2cccnc2)cs1	-2.9	-211.6	66.2	55.3*	24.6
COc1cccc(CNc2nc(NCC3CC3)nc3ccsc23)c1OC	-2.1	14.2	x	-5.7	5.6
C[C@H]1CCCCO[C@@H](CN(C)Cc2ccc(C(F)(F)F)cc2)[C@@H](C)CN([C@@H](C)CO)C(=O)c2cc(NS(=O)(=O)c3cn(C)cn3)ccc2O1	3.1	-27.9[16.7 µM]	x	x	0.5
C=CCn1c(SCc2c(C)noc2C)nc2cc(C(=O)O)ccc2c1=O	x	-61.8	x	-11.6	x
COc1ccc(COc2cc(-c3cccc(OC)c3)nc3ccc(NC(=O)c4ccccc4)cc23)cc1	2.0	27.4	-10.9	-12.4	-0.8
CC(CC(=O)Nc1ccc2c(c1)OCO2)c1ccccc1 (stereo not given)	3.1	-26.8	41.3	5.9	3.6
CC(C)(O)C#Cc1ccc(C(=O)NCCC(=O)O)s1	3.1	-0.1	3.1	1.5	13.2
CC(C)(C)OC(=O)NCCCC[C@H](NC(=O)c1[nH]cnc1C(=O)Nc1ccc(CNC(=O)OC(C)(C)C)cc1)C(=O)OC(C)(C)C	1.4	72.0*	x	-14.0	-10.0
O=C1CSC(c2ccccc2)N1c1ccc(F)cc1F (stereo not given)	0.0	7.7	11.2	-0.1	47.8*
CCC1(C2=CCCCC2)C(=O)NC(=S)N=C1N (stereo not given)	8.7*	0.0	-17.3	-3.7	0.7
COc1ccc(C(=O)OCc2cc(=O)n3c(C)csc3n2)cc1F	-6.5	x	106.0*	18.7	2.4
CC(C)(C)N1C(=O)[C@H]2[C@@H](c3ccc(Br)cc3)N3C(=O)N(c4cccc(Cl)c4)C(=O)[C@@]3(Cc3ccccc3)[C@H]2C1=O	-1.0	-0.1	5.8	-3.8	3.2
CCCC1C(=O)Nc2ccccc2N1C(=O)c1ccc(C(C)(C)C)cc1 (stereo not given)	-3.0	62.2*	-5.9	-0.7	-13.8
CO[C@@H]1CN(C)C(=O)c2cc(NS(=O)(=O)CC(F)(F)F)ccc2OC[C@H](C)N(CC2CCCCC2)C[C@H]1C	-4.2	30.3[16.7 µM]	x	x	-16.9
CC(=O)N/N=C\c1ccccc1OC/C=C/c1ccccc1	-4.1	-60.2	u	41.6*	3.8
Cc1ccc2oc(C(=O)N3CCN(c4cccc(C)n4)CC3)c(C)c2c1	-1.8	-9.2	18.2	2.7	-6.6
CCCNC(=O)C[C@@H]1CC[C@H]2[C@H](COc3ccc(NC(=O)c4cccc(Cl)c4)cc3C(=O)N2C)O1	-0.6	x	x	x	-7.3
CC(C)(C)OC(=O)[C@H](Cc1ccccc1)NC(=O)c1nc[nH]c1C(=O)N[C@@H](Cc1ccccc1)C(=O)OC(C)(C)C	1.0	74.3*	-5.3	-11.5	x
CC(C)(C)CC(=O)Nc1nnc(-c2cccs2)s1	x	-128.2	43.7	51.5*	x
COc1ccc(S(=O)(=O)N2CCc3ccccc32)cc1C(=O)Nc1cccnc1	-4.7	9.2	-11.2	-2.0	50.1*
Cc1nn(C(C)(C)C)c(C)c1/C=N/OC(=O)Nc1ccc(Cl)c(Cl)c1	2.1	64.8*	x	0.3	x
Fc1ccc2cc(CCO[C@H]3CCCCO3)ncc2c1	-2.2	-53.2	40.0	32.2*	3.0
CCC(O)(CC)C(=O)N(Nc1ccc(C)cc1)c1ccc(C)cc1	-1.9	2.2	x	-3.2	-13.9
SMILES	F508del corr	Env fusion inh	MITF act	Wnt act	INS-1E GSIS act
CCC(=O)N(C)C[C@H]1Oc2cc(-c3cncnc3)ccc2S(=O)(=O)N([C@@H](C)CO)C[C@@H]1C	-1.6	-3.8[16.7 µM]	x	x	12.3
Cc1noc(C)c1NC(=O)N(C)C[C@@H]1Oc2c(NC(=O)c3ccc(-c4nccs4)cc3)cccc2C(=O)N([C@@H](C)CO)C[C@@H]1C	-2.4	x	x	x	4.0
O=C(Nc1ccc(N2CCOCC2)c(Cl)c1)c1ccc(Br)o1	x	-121.6	105.5*	52.9*	x
COc1ccc(C(OCC(O)CNCCc2ccc(S(N)(=O)=O)cc2)c2ccc(OC)cc2)cc1 (stereo not given)	4.7	-8.6	-3.0	-1.7	-17.3
Fc1ccccc1-c1nnc2ccc3ccccc3n12	1.4	-7.2	-11.6	-0.5	53.2*
Cc1cc(C(=O)COC(=O)c2ccc(O)cc2)c(C)n1Cc1ccco1	-3.7	-33.2	u	u	x
O=C(C[C@H]1CC[C@@H]2[C@H](COC[C@@H](O)CN2Cc2cc(F)ccc2F)O1)N[C@H]1CCN(Cc2ccccc2)C1	-0.5	5.1[16.7 µM]	x	x	-6.5
CC(C)(C)OC(=O)N1O[C@H]2CC1[C@@H]1[C@@H]2N=NN1CCc1ccncc1	2.0	-11.6	-4.5	-0.8	5.2
CO[C@@H]1CN(C)C(=O)c2cc(NC(=O)Nc3c(C)noc3C)ccc2OC[C@H](C)N(CC2CC2)C[C@@H]1C	3.5	x	x	x	6.4
COC(=O)c1nn(-c2ccc(C)cc2)c2nnc(Cc3ccccc3)c(=O)n12	x	-18.4	-0.8	36.7*	7.7
Cc1ccc2[nH]c3c(=O)[nH]ncc3c2c1	-0.4	65.8*	-8.2	1.3	11.2
CCCCN(CCCC)Cc1ccc(C(=O)NNC(=O)Nc2ccc(Cl)cc2)o1	-0.6	15.5	7.3	3.8	-21.9
O=C(C[C@H]1CC[C@H]2[C@@H](COC[C@@H](O)CN2S(=O)(=O)c2ccccc2Cl)O1)N1CCC(Cc2ccccc2)CC1	3.8	x	x	x	-35.9
Cc1nccn1-c1ccc(NC(=O)[C@@H](Cc2ccccc2)NC(=O)[C@H]2O[C@@H](n3ccc(=O)[nH]c3=O)[C@H](O)[C@@H]2O)cc1	-0.9	5.5	x	-3.1	8.6
O=C(Nc1ccc(Cl)cc1)NC1CCCCC1	x	-51.4	u	66.1*	x
COc1ccccc1C(=O)Nc1c2c(nn1-c1cccc(C)c1C)CS(=O)(=O)C2	x	-84.0	1.3	-2.7	58.5*
Cc1cc(C(=O)CCC(=O)NC(C)c2ccc(S(N)(=O)=O)cc2)c(C)s1 (stereo not given)	8.8*	-4.1	-2.3	-3.7	15.6
CC(=O)Nc1ccc(C(=O)OCC(=O)NC(=O)NCc2ccccc2)cc1	x	71.3*	x	18.1	x
COc1cc2c(cc1OC)-c1cc(Nc3ccccc3C)nc(=O)n1CC2	1.7	11.9	25.0	6.2	52.8*
CCOC(=O)/C(C#N)=C/c1cc(C)n(-c2ccc(C)cc2)c1C	x	x	93.0*	x	-16.0
COc1ccc(NC(=O)N(C)C[C@@H]2Oc3ccc(NC(=O)Nc4ccccc4)cc3C(=O)N([C@@H](C)CO)C[C@H]2C)cc1	-0.6	x	x	x	7.4
Nc1cc(C(=O)OCC(=O)N2CCCC2=O)ccc1Cl	-1.3	66.5*	8.8	-2.8	4.9
CC(C)c1ccc(NC(=O)c2ccccc2NC(=O)C2CCCCC2C(=O)O)cc1 (stereo not given)	-2.1	-5.1	48.9	35.1*	-10.3
C[C@@H]1CN([C@H](C)CO)C(=O)c2c(c3ccccc3n2C)-c2ccccc2CO[C@H]1CN(C)S(=O)(=O)c1cccc(F)c1	1.3	48.8[16.7 µM]	x	x	-7.9
O=C(c1ccc(-c2ccccc2Cl)o1)N1CCCCCCC1	-0.1	-50.7	u	39.7*	-36.4
C[C@H](NC(=O)C[C@@H]1C[C@@H]2c3cc(NC(=O)Nc4ccc(C(F)(F)F)cc4)ccc3O[C@@H]2[C@@H](CO)O1)c1ccccc1	-2.6	81.4*[16.7 µM]	x	x	-8.0
COc1ccc(S(=O)(=O)Nc2cccc3c2O[C@H](CN(C)Cc2ccc4c(c2)OCO4)[C@@H](C)CN([C@H](C)CO)C3=O)cc1	0.2	2.8[16.7 µM]	x	x	-11.6
C[C@@H]1CCCCO[C@H](CN(C)CC2CCCCC2)[C@H](C)CN([C@H](C)CO)C(=O)c2cc(NC(=O)Cc3ccccc3)ccc2O1	-3.6	-7.7[16.7 µM]	x	x	-17.8
